# Measured values from PubChem BioAssay (NCI).
# This is part of a sample that, as a whole, favours compounds with a hit. Of some 79,000 tested, about 15% had one in any assay. Values without a mark were called inactive. Activity calls are given as the source filed them. Cut-off read from the data, not from the text of the source: active = growth inhibition above about 70%; inactive = the rest.
# Experiment: NCI Yeast Anticancer Drug Screen. Data for the sgs1 mgt1 strain (AID 161);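 note: 0% = growth of cultures given vehicle only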
# Conditions: S. cerevisiae sgs1 mgt1 strain, active compounds read high
# Protocol: Growth inhibition of yeast strains with defined genetic alterations is measured as a screen for potential anti-cancer activity. Selected strains with alterations in DNA damage repair or cell cycle control were exposed to compounds and growth inhibition was measured relative to vehicle treated controls. The strain used in this assay is sgs1 mgt1
# [1] = at 5.0 µM (retest, dose inferred, filed as 0.5)
# [2] = at 50.0 µM (retest, dose inferred, filed as 5.0)
Structure (SMILES),growth inhibition [1],growth inhibition [2],growth inhibition (at 50.0 µM)
O=[N+]([O-])c1ccc(NSc2ccccc2)cc1,5%,97% (active),90.2% (active)
CC(=O)OC1C(C)OC(OC(=O)C2CCC3C(C2)OC2(CC(OC(=O)/C=C/c4ccccc4)C(C)CO2)C32CO2)C(OC2OC(C)C(O)C(OC(C)=O)C2O)C1O (configuration not stated),30%,99% (active),91.5% (active)
COc1ccc(/C=C(\C#N)c2ccccc2)cc1OC,1%,53%,88.5% (active)
COc1ccc(C(=O)C(CN2CCCC2)CN2CCCC2)cc1,-5%,82% (active),44%
O=C(Cc1ccc2c(c1)OCO2)c1ccc(O)cc1O,9%,85% (active),96.7% (active)
CCCCCCCCCCCCCCCCCC(=O)OCC(COC(=O)CCCN)OC(=O)CCCN (configuration not stated),3%,99% (active),98% (active)
O=C(C(=O)c1ccncc1)c1ccccc1,-58%,-63%,-5.6%
N#CC(C#N)=C1CCC(CC2CCCCC2)CC1 (configuration not stated),-60%,96% (active),98% (active)
O=c1c(NO)c([N+](=O)[O-])cnn1-c1ccccc1,-7%,-2%,29.4%
CC(C)OC(=O)c1ccc(NCc2cc(O)ccc2O)cc1Cl,55%,99% (active),91.6% (active)
N#CSCC(=O)c1ccc(Cl)cc1,92% (active),98% (active),92.5% (active)
CCCCCCCC/C=C\CCCCCCCCN1CCOCC1,-4%,5%,99.2% (active)
CN(C)CCNc1ccc(O)c2sc3ccccc3c(=O)c12,-7%,70% (active),48.1%
CC(=O)C(=Cc1ccc(C=C(C(C)=O)C(C)=O)cc1)C(C)=O,11%,61%,58.5%
